Results filed as inconclusive are left out. Where a call stands in place of a potency, no number is given. Calls of active or inactive are those of the source. Calls follow the shape of the full dose curve; tested in HEK293 reporter line.
Test: qHTS for Inhibitors of the Functional Ribonucleoprotein Complex (vRNP) of Lassa (LASV) Arenavirus: LASV Primary Screen - GLuc reporter signal (AID 1347082); also: nearly all actives have a fitted effect of over 60% in size
Settings: LASV minigenome vRNP, Gaussia luciferase reporter; series mostly up to 57.5 µM
Potency is read from the fitted curve at half-maximal effect.

Structure (SMILES)	Potency
O=C(O)c1ccc(-c2cc3cccnc3c(-c3ccc4nonc4c3)n2)cc1	inactive
O=C(Nc1cccc(C2=NCCN2)c1)Nc1cccc(C2=NCCN2)c1	inactive
O=C1CCCC2=C1C(c1[nH]ncc1Cl)N=C(Nc1nc3ccccc3o1)N2 (stereo not given)	inactive
COc1cc(N2CCC(N3CCN(C)CC3)CC2)ccc1Nc1ncc(Cl)c(Nc2ccccc2S(=O)(=O)C(C)C)n1	inactive
COc1cc2c(cc1OC)CC(=O)N(CCCN(C)C[C@H]1Cc3cc(OC)c(OC)cc31)CC2	inactive
COc1ccc(-c2ccc3c(N4CCOCC4)nc(N4C[C@@H](C)O[C@@H](C)C4)nc3n2)cc1CO	0.344 µM (active)
CC1=NN(c2ccccc2)C(=O)C1	inactive
CN1C(=O)C(Cc2c[nH]c3ccccc23)NC1=S (stereo not given)	inactive
CNC(=O)c1cc(Oc2ccc(NC(=O)Nc3cc(C(C)(C)C)nn3-c3ccc4ncccc4c3)c(F)c2)ccn1	7.69 µM (active)
CCOc1cc(NC(C)=O)ccc1C(=O)OC	inactive
CCN(CC)CCCCNc1nc2cc(Cl)c(Cl)cc2nc1-c1ccc(-c2cccs2)s1	inactive
CCC(C)(Oc1ccc(C2(c3ccc(OC(C)(CC)C(=O)O)cc3)CCCCC2)cc1)C(=O)O (stereo not given)	inactive
CCOC(CN1C(=O)[C@](CC(=O)Nc2ccc(C)cc2)(NC(=O)Nc2ccc(C)cc2)c2ccccc21)OCC	inactive
COc1ccc(CC2SC(=O)NC2=O)cc1C(=O)NCc1ccc(C(F)(F)F)cc1 (stereo not given)	inactive
CC(C)(C)NCC(O)c1ccc(O)c(CO)c1 (stereo not given)	inactive
CC(C)C[C@H](NC(=O)CNC(=O)c1cc(Cl)ccc1Cl)B(O)O	7.69 µM (active)
Cn1cc(-c2ccc3nnc(C(F)(F)c4ccc5ncccc5c4)n3n2)cn1	inactive
N#C/C(=C1\SCC(c2ccccc2Cl)S1)n1ccnc1 (stereo not given)	inactive
CNC(=O)c1cc(Oc2ccc(NC(=O)Nc3ccc(Cl)c(C(F)(F)F)c3)c(F)c2)ccn1	inactive
c1ccc2[nH]ccc2c1	inactive

Structure (SMILES)	Potency
Nc1ccccc1N	inactive
C/C(=C1\CCOC(=O)S1)N(C=O)Cc1cnc(C)nc1N	inactive
COc1ccc(CCN(C)CCCOc2ccc(S(=O)(=O)c3[nH]c4ccccc4c3C(C)C)cc2)cc1OC	inactive
CC(=O)N(C)C1(c2ccccc2)CCN(CCC[C@]2(c3ccc(Cl)c(Cl)c3)CCCN(C(=O)c3ccccc3)C2)CC1	inactive
CCN(CC)CCOc1ccc(Nc2ncc3cc(-c4c(Cl)cccc4Cl)c(=O)n(C)c3n2)cc1	1.93 µM (active)
Cc1ccc(C(N)=O)cc1Nc1nccc(-c2cn(C(C)C)c3cnccc23)n1	24.3 µM (active)
CCC(=O)N1CCN(c2ccc(-n3c(=O)ccc4cnc5ccc(-c6cnc7ccccc7c6)cc5c43)cc2C(F)(F)F)CC1	0.0385 µM (active)
O=C(Nc1ccccc1-c1cn2c(CN3CCNCC3)csc2n1)c1cnc2ccccc2n1	inactive
Clc1ccccc1CN1CCc2sccc2C1	inactive
CC(C)C[C@H](NC(=O)[C@@H](O)[C@H](N)Cc1ccccc1)C(=O)O	inactive
O=C(O)CCc1ccc(NCc2cccc(Oc3ccccc3)c2)cc1	inactive
COc1ncnc(NS(=O)(=O)c2ccc(N)cc2)c1OC	inactive
COC(=O)[C@]12CCC(C)(C)C[C@@H]1[C@@H]1C(=O)C=C3[C@@]4(C)C=C(C#N)C(=O)C(C)(C)[C@@H]4CC[C@@]3(C)[C@]1(C)CC2	4.85 µM (active)
CCN(c1ccccc1)c1cc(NC)[n+](C)c(C)n1	inactive
CC(=O)N[C@@H](CCC(N)=O)C(=O)O	inactive
CN(C)CC/C=C1/c2ccccc2COc2ccc(CC(=O)O)cc21	inactive
O=C1NS(=O)(=O)c2ccccc21	inactive
CCCCOCCOc1nc(-c2ccc(C(=O)O)c(F)c2)sc1C	inactive
CC(C)=CCCC(C)=CCCC(C)=CCSc1ccccc1C(=O)O	5.44 µM (active)
C[C@]12C[C@H](O)[C@H]3[C@@H](CCC4=CC(=O)CC[C@@]43C)[C@@H]1CC[C@@H]2C(=O)CO	inactive

— PubChem BioAssay (NCATS)
